ssDAF12 agonist = S. stercoralis DAF-12 activation, primary screen | 370,000 tested, 1% active | HEK293 ssDAF-12/GRIP1 lit1-tk-luc reporter, luminescence; % of 3 µM dafachronic acid response | AID 652126 | activation, % at 6.8 µM;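 active = activation above the mean over all tested compounds plus 3 SD, cut at about 0.9% in these data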;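 note: 0% = DMSO-only wells and 100% = 3 µM delta7-dafachronic acid wells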
DAX1 inh-1 = inhibits human nuclear receptor DAX1; HEK293 Gal4-DAX1 luciferase reporter, luminescence; inhibition, % at 6.75 µM; 340,000 tested, 0.99% active;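 active = inhibition above the mean over all tested compounds plus 3 SD, cut at about 4.2% in these data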;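 note: 0% = DAX1-transfected cells with DMSO and 100% = empty-vector control cells with DMSO; inhibition shows as a rise in luminescence from relieved DAX1 repression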
Target sequence (P51843 207-470 limits assumed): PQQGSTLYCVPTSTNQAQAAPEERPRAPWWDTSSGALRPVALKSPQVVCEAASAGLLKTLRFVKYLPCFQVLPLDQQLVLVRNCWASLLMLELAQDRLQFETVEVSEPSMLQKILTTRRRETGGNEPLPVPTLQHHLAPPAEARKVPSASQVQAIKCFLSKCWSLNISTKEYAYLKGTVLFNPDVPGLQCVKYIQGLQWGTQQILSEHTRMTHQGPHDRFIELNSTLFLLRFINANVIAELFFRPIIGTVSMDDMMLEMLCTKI
hcDAF12 agonist = activators of H. contortus DAF-12 nuclear receptor. HEK293 hcDAF-12 lit1-tk-luc reporter, luminescence; 0% DMSO, 100% Δ7-dafachronic acid. activation, % at 6.8 µM. 370,000 tested, 1.4% active. AID 652067;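 active = activation above the mean of all tested compounds plus 3 SD, cut at about 5.5% in these data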;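 note: 100% = response to 3 µM Δ7-dafachronic acid high control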
DAX1 inh-2 = inhibitors of DAX1 repression of SF-1 activated StAR promoter; HEK293T StAR-luciferase reporter, SF-1/DAX-1 repression relief; inhibition, % at 6.8 µM; 370,000 tested, 1.1% active; AID 652010;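 active = inhibition above the mean over all tested compounds plus 3 SD, cut at about 3.6% in these data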;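 note: 0% = DAX-1 cells with DMSO and 100% = cells lacking DAX-1 with DMSO; higher inhibition means more luminescence from relief of DAX-1 repression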
hgDAF-12 ag = activates the H. glycines DAF-12 receptor ligand-binding domain; HEK293 GAL4-hgDAF12 UAS-luciferase reporter, agonist luminescence; normalized to butyrate control; 370,000 tested, 1.8% active; activation, % at 6.8 µM;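 active = activation above a cutoff set at the mean of all screened compounds plus 3 SD, cut at about 10% in these data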;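 note: 0% = DMSO wells and 100% = sodium butyrate wells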
SMARCA2 activ = increases SMARCA2 function in MMTV reporter cells. MG213 cells, MMTV-luciferase reporter, dexamethasone, overnight. AID 652017. 370,000 tested, 1% active. activation, % at 9.1 µM; in the data active = activation above about 7.8%;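 note: 0% = vehicle wells and 100% = reference activator wells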
* hit, by the source's call; . = not tested or not shown. Compounds with a hit are over-represented: about 4.8% of the library has one in this group of screens.

SMILES	ssDAF12 agonist	DAX1 inh-1	hcDAF12 agonist	DAX1 inh-2	hgDAF-12 ag	SMARCA2 activ
Cc1cc(Cl)ccc1NC(=S)NCc1ccccc1	-0.7	0.4	-0.7	0.1	-0.1	-0.3
CC1CCCN(C(=O)CNC(=O)c2sc3ccccc3c2Cl)C1 (configuration not stated)	-0.3	1.1	1.6	3.2	5.7	1.2
Cc1ccc(N/N=C(\C#N)C(=N)N2CCOCC2)cc1	0.6	5.2*	3.0	1.2	13.0*	4.1
O=C1NC(c2ccccc2)=N/C1=C/c1ccco1	1.0*	1.6	2.8	1.6	9.1	4.5
COc1cc(C2=NOC(C(=O)NCc3ccco3)C2)cc(OC)c1OC (configuration not stated)	-1.2	-1.0	-1.5	-2.0	0.9	3.2
Cc1ccc(-n2nnc(-c3cc4ccccc4nc3Cl)n2)cc1	1.4*	2.7	4.6	-0.1	2.5	2.6
CCN1CCN(CC(=O)N/N=C/c2ccc(F)cc2F)CC1	1.1*	-0.7	-0.2	-0.5	1.3	-3.3
Cc1ccc(SCCC(=O)N2CCC(C(N)=O)CC2)cc1	-0.6	1.3	0.7	-0.1	-1.2	-3.5
Cc1ccc(C)c(NC(=O)C(OC(=O)c2cnc(C)cn2)c2ccccc2)c1 (configuration not stated)	-0.4	-0.6	1.1	2.2	1.2	-4.0
COc1ccc(OC)c(CCNC(=O)c2ccc(NC3=NC4CS(=O)(=O)CC4S3)cc2)c1 (configuration not stated)	-1.1	-0.4	-0.8	0.0	-6.1	-3.7
Cc1[nH]c2ccccc2c1CCN(Cc1cccs1)C(=O)Nc1cccc2c1OCO2	-0.2	.	5.4	0.6	10.6*	-3.4
CCOC(=O)CN1C(=O)S/C(=C/c2ccc(O)c([N+](=O)[O-])c2)C1=O	-1.9	5.9*	1.3	-0.7	-0.6	-4.8
O=C(Nc1ccc2c(c1)CCC2)C1COc2ccccc2O1 (configuration not stated)	0.0	1.4	4.1	2.9	11.6*	2.9
CC(C)Oc1ccc(CCNC(=O)CC2C(=O)NCCN2C)cc1 (configuration not stated)	-1.3	4.4*	-0.5	1.7	-0.9	-4.0
CCOC(=O)N1CCC(NC(=O)C2=CCN(S(=O)(=O)c3ccccc3)CC2)CC1	-2.4	0.2	-2.1	-0.8	0.3	-0.9
COc1ccc(-c2cc(NC=O)c3ncc(-c4ccc(C(C)=O)cc4)n3c2)cc1OC	-1.8	.	-3.8	-3.6	-5.6	7.9*
O=C(NCc1ccccc1)/C(=N\O)c1ccccc1	-0.8	1.0	-0.5	1.1	1.4	2.4
Cc1cc(C)c2c(N)c(C(=O)c3ccccc3)oc2n1	-1.5	0.8	-0.5	-1.1	-0.1	-1.6
Cc1c(NCc2nc3ccccc3[nH]2)c(=O)n(-c2ccccc2)n1C	-0.2	0.2	5.2	0.0	3.1	7.8*
O=C(COC(=O)c1ccccc1Br)Nc1ccccc1F	-1.2	2.3	-1.0	0.8	2.9	0.8
COc1cc(-c2cc(C(=O)Nc3cccc(C(C)=O)c3)c3ccccc3n2)cc(OC)c1OC	-1.4	-0.7	-1.9	-1.2	-4.8	0.8
CC(C)(C)OC(=O)NCCNC(=O)c1cccs1	-1.3	-0.9	1.4	0.2	2.7	-1.8
Cc1ccc2nc(N3CCOCC3)c3nncn3c2c1	-1.8	0.2	-0.7	0.4	0.2	-3.8
Cc1[nH][nH]c(=O)c1C(c1cc(Br)ccc1O)c1c(C)[nH][nH]c1=O	0.4	-0.2	-0.1	-0.3	1.2	-1.6
N=c1n(CCN2CCCCC2)c2ccccc2n1CC(O)c1ccco1 (configuration not stated)	-1.5	5.1*	1.9	1.1	-0.3	0.4
SMILES	ssDAF12 agonist	DAX1 inh-1	hcDAF12 agonist	DAX1 inh-2	hgDAF-12 ag	SMARCA2 activ
CCOc1ccc(N2C(=O)c3ccccc3NC2(C)CC)cc1 (configuration not stated)	-1.1	0.3	3.3	3.7*	12.1*	-0.3
CCSc1nnc(NC(=O)c2ccccc2C)s1	-1.3	3.5	1.9	4.4*	12.9*	2.6
CCCC1CCC(=NNC(=O)OC(C)(C)C)CC1 (configuration not stated)	-0.8	5.8*	-0.3	1.5	7.6	5.6
O=C(CCC(=O)Nc1ccccc1)N/N=C/c1ccncc1	-1.4	2.5	-1.8	-0.6	-0.2	-0.5
O=C(/C=C1\OCc2cc(OCc3ccccc3)ccc21)OCc1ccccc1	-1.1	.	-0.1	0.7	3.9	-0.3
COc1ccc(N2C(=O)c3ccccc3NC23CCC(C)CC3)cc1 (configuration not stated)	-0.9	0.8	2.2	0.9	12.8*	4.3
O=C(COc1ccc([N+](=O)[O-])cc1)Nc1cc(C(=O)O)cc(C(=O)O)c1	-1.0	2.4	-0.8	0.4	-0.5	0.2
Oc1ccccc1N=Nc1ccccc1O	-0.2	-4.4	-0.6	-3.8	-6.7	-3.8
CCOc1ccccc1NC(=O)CSc1nnc2c(CC)c(C)nc(N)n12	-1.7	0.0	-0.9	-0.1	-0.8	7.9*
O=C(NCCc1ccccc1)C1CCN(c2nc3ccccc3o2)CC1	.	1.5	.	.	.	.
COc1ccc2c(c1)CCC/C2=N/OC(=O)c1ccccc1OC	-0.9	-1.2	-0.8	-0.1	3.0	0.0
O=C(O)/C=C/C(=O)Nc1c(F)cccc1F	-1.2	4.2*	-1.9	0.2	-1.0	-1.4
Cc1ccc(-c2cc(C(=O)NCCCN3CCOCC3)no2)cc1	-2.3	-2.5	-4.7	-1.6	-8.7	-11.5
CCc1ccccc1N(CC(=O)NCc1ccc(OC)cc1)C(=O)CCC(=O)Nc1ccccn1	-1.2	-0.8	-3.6	-0.1	-0.4	-1.4
Cc1ccc(CNc2ccc3c(c2)ncn3C(C)C)cc1	-1.1	6.2*	1.5	1.8	7.2	-0.6
CCC(=O)Nc1nc2cc(OC)ccc2s1	-1.4	3.6	-0.2	1.1	9.2	2.1
COC(=O)c1ccccc1-c1ccc(C(c2c(C)[nH][nH]c2=O)c2c(C)[nH][nH]c2=O)o1	-1.4	-1.8	-1.9	-1.0	-6.1	7.9*
O=C(c1ccccc1)c1ccc(O)cc1O	-1.6	3.2	-0.3	-0.2	-0.3	-1.9
CC(=O)NCCc1nc2cc(NC(=O)c3ccc(Cl)cc3)ccc2n1C	-0.6	1.9	1.9	2.1	11.0*	7.2
COc1ccc(-c2csc(N)n2)cc1F	-1.4	4.8*	1.6	2.3	3.7	2.6
Cc1nn(-c2ccc(C(F)(F)F)cn2)c(C)c1Oc1ccccc1O	-1.3	1.9	-2.2	-0.4	-0.5	0.0
COc1ccc(CN2CCC(n3nccc3NC(=O)C3CCCC3)CC2)cc1	-0.5	0.6	-1.9	-1.2	-1.9	4.5
O=C(c1ccco1)N1CCN(CCOCCOc2cccc3ccccc23)CC1	-1.1	-0.3	-1.1	0.8	-3.1	-1.1
O=C1Cc2ccccc2C(=O)N1OCc1ccc(Cl)cc1	0.9*	-1.0	3.0	0.1	-0.5	-3.7
CC(C)(C)OC(=O)N(CCc1ccccc1)Cc1cccc(OCc2cccc(NC(=O)c3ccccc3)c2)c1	-1.1	-0.9	0.5	4.1*	1.1	-5.2
